Bioassay records from PubChem.
Rows were chosen to be rich in hits. Some 1.5% of all compounds tested hit in one or more screens of this group.
TMEM16A act – mouse TMEM16A channel activation, primary screen; Q8BHY3; HEK293 TMEM16A/YFP-H148Q/I152L, iodide quench fluorescence; stronger effect = lower value; B-score at 10 µM; 340,000 tested, 0.3% active;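 active means fluorescence-ratio B-score plate-corrected deviation score at least 3 library SD below zero, with starting fluorescence score within 5 deviations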;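 further: channel opened by trigger with iodide after compound preincubation; score built on the fluorescence ratio of max minus min over baseline; more negative score means more quench and so TMEM16A activation or potentiation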
Target sequence (Q8BHY3 whole entry, looked up): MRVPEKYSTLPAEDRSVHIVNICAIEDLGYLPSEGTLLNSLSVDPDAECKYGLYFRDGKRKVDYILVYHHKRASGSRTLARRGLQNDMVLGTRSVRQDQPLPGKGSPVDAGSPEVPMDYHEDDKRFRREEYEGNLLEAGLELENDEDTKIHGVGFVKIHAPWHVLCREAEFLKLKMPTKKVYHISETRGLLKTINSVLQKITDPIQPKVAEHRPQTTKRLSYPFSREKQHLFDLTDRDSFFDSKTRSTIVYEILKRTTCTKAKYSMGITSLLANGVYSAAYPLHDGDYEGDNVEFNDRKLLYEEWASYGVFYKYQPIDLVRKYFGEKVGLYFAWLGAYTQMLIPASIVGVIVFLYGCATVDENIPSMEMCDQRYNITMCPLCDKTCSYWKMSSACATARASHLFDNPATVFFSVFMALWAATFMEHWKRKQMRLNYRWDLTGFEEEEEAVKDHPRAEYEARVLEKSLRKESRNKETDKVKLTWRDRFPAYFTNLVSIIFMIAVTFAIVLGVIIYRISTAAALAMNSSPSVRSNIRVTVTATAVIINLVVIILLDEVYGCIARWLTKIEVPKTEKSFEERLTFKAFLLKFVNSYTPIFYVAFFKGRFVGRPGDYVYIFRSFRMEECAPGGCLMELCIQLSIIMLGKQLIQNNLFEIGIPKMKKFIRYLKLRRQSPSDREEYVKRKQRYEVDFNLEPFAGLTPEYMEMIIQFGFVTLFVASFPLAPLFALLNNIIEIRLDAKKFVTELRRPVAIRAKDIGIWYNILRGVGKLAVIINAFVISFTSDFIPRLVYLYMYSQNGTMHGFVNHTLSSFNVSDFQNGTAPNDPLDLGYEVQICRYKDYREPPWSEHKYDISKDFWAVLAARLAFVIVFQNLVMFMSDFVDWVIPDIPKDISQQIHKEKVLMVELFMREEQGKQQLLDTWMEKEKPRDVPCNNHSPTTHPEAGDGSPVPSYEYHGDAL
ABCB6 inh 2 – blocks the human ABCB6 transporter; Q9NP58; K562-ABCB6 porphyrin accumulation, flow cytometry, 1 h; stronger effect = lower value; fluorescence ratio to DMSO, % at 10 µM; 360,000 tested, 0.19% active;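 active means fluorescence ratio to DMSO below 75%, the collection mean minus 3 SD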;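 further: signal is porphyrin accumulated inside mitochondria; lower ratio means ABCB6 inhibition with less porphyrin fluorescence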
hiPSC survival – enhancers of human iPSC single-cell survival; hiPSC single-cell survival, ATPlite luminescence; 100% = ROCK inhibitor wells, 0% = DMSO; survival enhancement, % at 20 µM; 360,000 tested, 0.044% active; AID 602274; in the data active means survival enhancement above about 18%;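 further: cells exposed to compounds for 16 hours before the ATP read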
DAGLB inh – blocks human DAGLB lipase activity; Q8NCG7; HEK293T DAGLB membrane lysate, EnzChek fluorogenic substrate; inhibition, % at 5.17 µM; 340,000 tested, 0.059% active; AID 504411; in the data active means inhibition above about 34%
ANO1 block – inhibitors of mouse TMEM16A calcium-activated chloride channel; Q8BHY3; HEK293 TMEM16A/YFP iodide influx fluorescence, ionomycin; normalized B-score (activity score, 25-100; higher = stronger inhibition) at 10 µM; 310,000 tested, 1.2% active;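 active means ratio plate-corrected score three or more library SD toward inhibition, starting fluorescence score within five deviations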;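 further: score derived from kinetic fluorescence span divided by baseline fluorescence per well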
ABCB6 blocker 1 – blocks the human ABCB6 transporter; shares compounds with ABCB6 inh 2; K562-ABCB6 porphyrin accumulation, flow cytometry, 1 h; stronger effect = lower value; ratio response (% of DMSO), % at 10 µM; 700 tested, under 10 active;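 active means repeat-averaged ratio response below 75% of DMSO, the collection mean minus 3 SD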;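 further: median porphyrin fluorescence at 575 nm with 488 nm excitation from mitochondria; lower ratio means less porphyrin signal so ABCB6 inhibition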
Each line names hits and unclear results; the compound was inactive in the other large screens (follow-up assays come after a bar, where shown).

CCC(=O)Nc1cc(Cl)ccc1C(=O)O	none
CCOC(=O)c1ccc(S(=O)(=O)Nc2cc(C(C)(C)C)no2)cc1	ABCB6 inh 2 66 | ABCB6 blocker 1 inactive
C[C@H](CO)N1C[C@H](C)[C@@H](CN(C)Cc2ccncc2)Oc2c(NS(=O)(=O)c3cn(C)cn3)cccc2C1=O	none (no result: ANO1 block)
CC(Oc1ccc(Cl)cc1Cl)c1ccnc2nc(N3CCOCC3)nn12 (stereo unspecified)	ABCB6 inh 2 74 | ABCB6 blocker 1 inactive
CCOc1ccc(CCNC(=O)c2ccc(NC3=NC4CS(=O)(=O)CC4S3)cc2)cc1 (stereo unspecified)	none
Cc1ccc(NC(=O)Cn2cccc2)cc1Cl	none
CCc1cc(=O)oc2c(C)c(OCC(=O)N3CCCc4ccccc43)ccc12	ABCB6 inh 2 74 | ABCB6 blocker 1 inactive
CC(=O)Nc1ccc(NC(=O)CSC2=NS(=O)(=O)c3cc(Cl)ccc3N2)cc1	ABCB6 inh 2 56 | ABCB6 blocker 1 inactive
COc1ccc(C(=O)NC(=S)NNC(=O)c2ccc(C)cc2)cc1	none
CC(C)(C)c1ccc(CC(=O)N2CCC2(C)C(=O)NS(=O)(=O)c2cccc(C#N)c2)cc1 (stereo unspecified)	ABCB6 inh 2 61 (no result: TMEM16A act, DAGLB inh, ANO1 block) | ABCB6 blocker 1 inactive
CC(=O)Nc1cccc(-c2ccnc3c2CC(C(=O)Nc2cccnc2)O3)c1 (stereo unspecified)	none (no result: TMEM16A act, DAGLB inh, ANO1 block) | ABCB6 blocker 1 inactive
CCc1ccc2c(c1)C1(NN=C(c3ccc(C)cc3)S1)C(=O)N2 (stereo unspecified)	none
O=C(Nc1ccc(NC(=O)C2CC2)nc1)c1cccnc1	ABCB6 inh 2 68 | ABCB6 blocker 1 inactive
CNC(=O)COC(=O)c1ccc(Cl)c(S(N)(=O)=O)c1	none
COc1ccccc1Oc1ncnc2c1oc1ccccc12	ABCB6 inh 2 69 | ABCB6 blocker 1 inactive
O=C(CN1c2cccc3cccc(c23)S1(=O)=O)NCc1ccccc1Cl	ABCB6 inh 2 74 (no result: TMEM16A act, ANO1 block) | ABCB6 blocker 1 inactive
Cc1nc(N)ncc1CCC1OCCO1	none (no result: TMEM16A act, ANO1 block)
COC(=O)c1ccc(CNC(=O)COc2ccccc2Br)o1	ABCB6 inh 2 32 | ABCB6 blocker 1 inactive
CCN1CCN(c2ccccc2NC(=O)C(C)Oc2ccc(C(C)=O)cc2)CC1 (stereo unspecified)	none (no result: ANO1 block)
Cn1nc(-c2ccccc2)c(CO)c1Oc1ccc(F)cc1	ABCB6 inh 2 69 | ABCB6 blocker 1 inactive
CC(=O)Nc1ccc(-c2ccnc3c2CC(C(=O)Nc2cccc(OC(F)(F)F)c2)O3)cc1 (stereo unspecified)	ABCB6 inh 2 74 (no result: TMEM16A act, DAGLB inh, ANO1 block) | ABCB6 blocker 1 inactive
O=C1[C@@H]2[C@@H](CN3CN(c4ccccc4)N=C(c4ccccc4)[C@@]23c2ccccc2)C(=O)N1c1ccccc1	none (no result: ANO1 block)
O=C(c1ccc(COc2ccc(Br)cc2)o1)N1N=C(C(F)F)CC1(O)C(F)F (stereo unspecified)	none | ABCB6 blocker 1 inactive
O=C(Cn1cnc2c(NCc3ccccc3)ncnc21)NCCCc1ccccc1	none (no result: TMEM16A act, ANO1 block)
CCCCCN(C(=O)CCC(=O)OC(C)C(=O)Nc1ccccc1C)c1c(N)n(CCCC)c(=O)[nH]c1=O (stereo unspecified)	none (no result: TMEM16A act, ANO1 block) | ABCB6 blocker 1 inactive
O=C1c2ccccc2C(=O)N1C1C=CC=CC=C1	none (no result: TMEM16A act, ANO1 block)
Cn1c(CSc2ccccc2)c(C#N)c2ccccc21	ABCB6 inh 2 67 | ABCB6 blocker 1 inactive
CCOC(=O)c1ccc(NC(=O)CSc2nnc(CNC(=O)c3ccco3)o2)cc1	ABCB6 inh 2 14 | ABCB6 blocker 1 inactive
O=C(NNc1ccccc1)Nc1cc(Cl)ccc1Cl	none (no result: ANO1 block)
COc1cc(NC(=O)c2c(-c3ccccc3Cl)noc2C)c2ncccc2c1	none
c1csc(CCCN2CCCCC2)c1	none (no result: ANO1 block)
CC(=O)N/C(=C\c1ccccc1)C(=O)OCC(=O)c1c(N)n(C)c(=O)n(C)c1=O	none (no result: ANO1 block)
Cc1ccc(S(=O)(=O)N(C)CC(=O)NCCCn2ccnc2)cc1	ABCB6 inh 2 61 | ABCB6 blocker 1 inactive
Cc1nnc(NC(=O)C2CC(=O)N(c3ccc4c(c3)OCCO4)C2)s1 (stereo unspecified)	none (no result: ANO1 block)
COc1ccccc1-c1nnc(SC/C(O)=C(\C#N)c2nc3ccccc3[nH]2)n1C1CCCCC1	ABCB6 inh 2 71 | ABCB6 blocker 1 inactive
COc1ccccc1CNC(=O)COC(=O)COc1ccccc1F	ABCB6 inh 2 74 (no result: ANO1 block) | ABCB6 blocker 1 inactive
C=CCN(C(=O)C1CSC2(C)CCC(=O)N12)c1nc(-c2ccccc2)cs1 (stereo unspecified)	none
O=C(NCC(=O)N1CCCC(C(F)(F)F)C1)c1ccc(Br)o1 (stereo unspecified)	none
Cc1ccc(C)c(OCc2ccc(C(=O)N3N=C(C(F)F)CC3(O)C(F)F)o2)c1 (stereo unspecified)	ABCB6 inh 2 63 | ABCB6 blocker 1 inactive
Cc1cc(C)c2nc(NC(=O)C3CSC4(C)CCC(=O)N34)sc2c1 (stereo unspecified)	none (no result: ANO1 block)
CN(C)c1ccc(NC(=O)CSc2nnc(C3CCCCC3)n2N)cc1	ABCB6 inh 2 12 | ABCB6 blocker 1 inactive
COc1ccc(OC)c(NC(=O)C2CC(=O)N(CCc3ccc(F)cc3)C2)c1 (stereo unspecified)	ABCB6 inh 2 48 (no result: ANO1 block) | ABCB6 blocker 1 inactive
CN(c1ccc(OCc2nnc(-c3ccccc3)o2)cc1)S(=O)(=O)c1ccccc1	none
COCC(C)NC(=O)CSc1nc2cc(S(=O)(=O)N3CCCCC3)ccc2o1 (stereo unspecified)	none (no result: ANO1 block)
CC1(C(=O)NS(=O)(=O)c2cccc(C#N)c2)CCN1C(=O)Cc1ccccc1Cl (stereo unspecified)	none (no result: TMEM16A act, DAGLB inh, ANO1 block) | ABCB6 blocker 1 inactive
CCN(CC)C(=O)CSc1nc(O)c(Cc2ccccc2)c(=O)n1-c1ccccc1	ABCB6 inh 2 57 | ABCB6 blocker 1 inactive
CC1CCN(c2ccc3c(c2)S(=O)(=O)c2cccc(C(=O)NC4CC4)c2C3=O)CC1	none (no result: ANO1 block)
CSc1ccc(Cl)c(C(=O)N2CCN(c3ncccn3)CC2)c1	none (no result: ANO1 block)
Cc1cc(C)cc(CC(=O)N2CCC2(C)C(=O)NS(=O)(=O)c2ccc(Br)cc2)c1 (stereo unspecified)	none (no result: TMEM16A act, DAGLB inh, ANO1 block) | ABCB6 blocker 1 inactive
C=C(C)C(=O)Nc1ccc2nn(-c3ccccc3O)nc2c1	none (no result: TMEM16A act, ANO1 block)
CCc1nc2ccccc2c(C(=O)OCC(=O)N(CCOC)c2c(N)n(Cc3ccccc3)c(=O)[nH]c2=O)c1C	none (no result: ANO1 block)
COc1cccc(C(C[N+](=O)[O-])c2c(C)[nH]n(-c3ccccc3)c2=O)c1 (stereo unspecified)	none
Cc1cc(C)cc(CC(=O)N2CCC2(C)C(=O)NS(=O)(=O)c2cccc(F)c2)c1 (stereo unspecified)	none (no result: TMEM16A act, DAGLB inh, ANO1 block) | ABCB6 blocker 1 inactive
O=C(CN1CCOCC1)Nc1nc(-c2ccc3c(c2)CCN3S(=O)(=O)c2ccccc2)cs1	none
COc1ccc(-c2cnc(SCC(=O)Nc3ccc4c(c3)OCO4)n2Cc2ccco2)cc1	none (no result: ANO1 block)
Cc1cc(C)n2nc(SCC(=O)N(CCC#N)c3ccc(F)cc3)nc2n1	none (no result: ANO1 block)
